This is one part of a sample in which hits are shown more often than they occur.
Pf apPOL block – Pf-apPOL DNA polymerase inhibition | Recombinant Pf-apPOL, molecular beacon fluorescence, 1.5 h | inhibition, % at 10 µM | 210,000 tested, 0.25% active
mHTT-CaM PPI inh – disrupts binding of mutant huntingtin to calmodulin; P42858; AlphaScreen His-mHTT/GST-CaM binding, luminescence; inhibition, % at 15 µM; 190,000 tested, 3.6% active;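 further: 0% = both proteins with DMSO and 100% = one protein alone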
An asterisk follows results filed as active; nt = not tested or not shown; ! = not confirmed by another sample. No stated cut-off is given here; in the data, active means inhibition above about 50%; inactive means the rest.

SMILES	Pf apPOL block	mHTT-CaM PPI inh
O=C(Nc1ccc(-c2ccc(=O)[nH]n2)cc1)c1ccc(-n2cccn2)nn1	2	-14
N#CC1=C(N)SC(N)=C(C#N)C1c1cccc(Cl)c1	4	74*
CCN(CC)c1ccc(CN2CCN(C)CC2)cc1	0	68*
O=C(c1ccc(F)cc1)N1CCC(CCOc2ccccc2F)CC1	-3	4
Cc1ccc2nc3c(cc(C(=O)NCCc4ccccc4)c(=N)n3Cc3ccco3)c(=O)n2c1	-1	56*
CC1(C)CC(=O)C2=C(C1)Nc1nc(SCc3ccccc3)nn1C2c1ccccc1 (stereo unspecified)	-5	-1
CSc1ccc(C2C(C#N)=C(N)Oc3cc(N(C)C)ccc32)cc1 (stereo unspecified)	-4	42
COc1ccc2nc(N3CCCC(C(=O)NCCN4CCCCC4C)C3)sc2c1 (stereo unspecified)	-7	10
Cc1ccc(C(=O)NCc2ccc(Cl)cc2)c(Cl)c1	-5	0
Cc1nn(C)c(C)c1CCCN(C)C(=O)c1cccc(N2CCNC(c3ccccc3)C2)n1 (stereo unspecified)	-2	6
O=C(c1ccc(C#CC2(O)CCCCC2)cc1)N1CCN(c2ccc([N+](=O)[O-])cc2)CC1	-1	56*
O=C(O)CSCC(=O)Nc1ccc(Oc2c(Cl)cccc2Cl)nc1	-2	nt
Cc1cccc(-c2nccc(C3CCCN(C(=O)C(C)(C)C)C3)n2)c1 (stereo unspecified)	-2	5
Cc1cc(C)n(-c2nnc(C)c(=O)[nH]2)n1	-2	90*
OC1C2C3CC4C5C3C1C(c1ccccc1)(C5O)C42 (stereo unspecified)	2	nt
O=C(O)C1=CC(=C(c2ccc(O)c(C(=O)O)c2)c2ccc(O)c(C(=O)O)c2)C=CC1=O	92*	nt
Cc1ccc(CN2CCN(C3CCN(C(=O)Nc4ccc(C)c(Cl)c4)CC3)C2=O)cc1	-6	9
CCOc1ccc(CC(=O)NC2CCCCC2)cc1OCC	-1	-1
Cc1cc(Oc2ccccc2F)c(F)cc1[N+](=O)[O-]	3	-14
COC(=O)c1ccc(C=C2Oc3cc(OCC(=O)OC(C)C)ccc3C2=O)cc1	-8	0
Cc1cc(NS(=O)(=O)c2ccc(NC(=O)C3CC3)cc2)nc(C)n1	-5	-3
CC(C)(C)C1CCC(OCC(O)CN2CCC(CN3C(=O)c4cccc5cccc(c45)C3=O)CC2)CC1 (stereo unspecified)	28	100*
CC(C)(C)n1nc2c(c1NC(=O)c1c(F)cccc1Cl)CSC2	0	26
O=C(c1ccccc1)N1CCCC2(CC(c3ccc(Cl)cc3)=CO2)C1 (stereo unspecified)	0	100*
CN(CC(=O)NCc1ccccc1)S(=O)(=O)c1ccc2[nH]c3c(c2c1)CCCC3	-4	46
SMILES	Pf apPOL block	mHTT-CaM PPI inh
CCNC(=O)CCC1CCN(c2cc(NC3CC3)ncn2)CC1	-7	-1
CCCCN(C)C(=O)CCC1CCCN(c2cc(NCCC)ncn2)C1 (stereo unspecified)	-4	10
CCOC(=O)c1cnc2nc(C)ccc2c1Nc1ccc(F)c(F)c1	-4	34
COc1ccc(-c2nc3n(n2)C(c2ccccc2)C2=C(CCCC2=O)N3)cc1OC (stereo unspecified)	0	60*
COc1cccc(-c2cc3n(n2)CCCN(C(=O)c2ccsc2)C3)c1	-6	1
CCc1nc(-c2ccc(C(=O)N3CCN(c4ccccc4)CC3)cc2)cs1	-3	10
O=C(Nc1ccccc1)c1ccc(-c2cccc(F)c2)nc1	0	-11
COc1cc(-c2nc3ccccn3c2N=Cc2cn[nH]c2-c2ccccc2)ccc1O	-9	34
CC1=C(C(=O)Nc2cccc(C(F)(F)F)c2)C(c2ccc(N(C)C)cc2)C2=C(CCCC2=O)N1 (stereo unspecified)	-3	57*
COc1ccc(OC)c(Nc2nc(CC(=O)NCCc3c[nH]c4ccccc34)cs2)c1	-4	53*
COc1ccc(CN2CCc3nc(N4CCN(c5ncccn5)CC4)ncc3C2)c(OC)c1	-1	100*
Cc1ccc([C@H]2C[C@@H](n3cc(C4CC4)nn3)[C@H](O)CN2Cc2cccs2)cc1	-1	32
CC(=O)Nc1ccc(-c2noc(C3CCN(C(=O)Cc4cccs4)CC3)n2)cc1	-5	2
O=C1CCC=C1CSc1ccccc1	nt	-7
CC(C)CC1C(=O)N(Cc2cn(CCC3OCCCO3)nn2)CCS(=O)(=O)N1Cc1ccc(-c2ccc(Cl)c(Cl)c2)cc1 (stereo unspecified)	-4	60*
N#CC12CC([N+](=O)[O-])=C(N)C1(C#N)CC([N+](=O)[O-])=C2N (stereo unspecified)	-2	3
CSc1cccc(NS(=O)(=O)c2cc(Cl)ccc2Cl)c1	0	-11
Cc1cccc(NC(=O)N2CCC3(CC2)Nc2cc(F)ccc2-n2cccc23)c1	0	55*
CN(C)c1ccc(C(=O)N2CCC(c3cnn(-c4ccc(F)cc4)c3)CC2)cc1	-1	4
Cc1cc([N+](=O)[O-])nn1CCCC(=O)Nc1cc(Oc2ccc3c(c2)CCC3)cc([N+](=O)[O-])c1	5	6
Cc1ccc(C(=O)N2CCCC(c3ccnc(Nc4ccc(F)cc4)n3)C2)s1 (stereo unspecified)	0	82*
COc1ccccc1NC1=CC(=NS(=O)(=O)c2ccc(C)cc2C)c2ccccc2C1=O	-6	92*
CC1=NN(c2cc(Cl)c(S(=O)(=O)O)cc2Cl)C(=O)C1	3	0
O=C(Cc1cccs1)OCc1cc(-c2ccc(F)cc2F)on1	2	-99
Cc1ccc(Cc2c(C)nc3c(C(=O)NC4CCCC4)c[nH]n3c2=O)cc1	6	75*
SMILES	Pf apPOL block	mHTT-CaM PPI inh
Cc1cc(NC(=O)c2ccc(Cl)c(Cl)c2)no1	-2	-6
CC(C)(C)C1=CC(=O)c2c(ccc(C(C)(C)C)c2O)C1=O	3	58*
COc1ccccc1N=C(N)SCc1ccccc1	-1	nt
COCCn1c(C2CCN(C(=O)c3ccc(F)c(Cl)c3)C2)nc2cccnc21 (stereo unspecified)	-4	3
Cc1cccc(CNC(=O)c2nn(C)c3c2CN(C(=O)c2ccc(F)cc2)CC3)c1	-5	51*
Cn1cc(-c2nc(C(=O)NCc3cccc(F)c3)cs2)c2cccnc21	2	91*
O=C(c1cccc(F)c1)N1CCCC2(CC(c3ccncc3)=CO2)C1 (stereo unspecified)	-2	-3
COc1nn(C)cc1C(=O)N1CCN(c2c(C)nn(C3CCS(=O)(=O)C3)c2C)CC1 (stereo unspecified)	-8	-13
CC(=O)c1ccc(N2CCN(C(=O)Cc3csc(NC(=O)C4CCCC4)n3)CC2)cc1	-9	-18
COc1ccc(OC)c(NC(=O)CCCN2C(=O)c3cccnc3C2=O)c1	-47	8
CCCCNC(=O)[C@@H]1CC=C[C@@H]2CCN(Cc3ccc(Cl)c(Cl)c3)C(=O)[C@@H]21	-15	25
Cc1cc2c(cc1C)NC(CC(=O)Nc1ccccc1OC(F)F)C(=O)N2 (stereo unspecified)	5	50*!
Cc1nc(C(=O)NCc2ccc(N3CCCC3)cc2)c(C)n1C1CCN(C)CC1	1	55*
O=C(CN1CCc2ccccc2C1C(=O)N1CCCC1)N1CCC(Cc2ccccc2)CC1 (stereo unspecified)	-9	68*

Assay outcomes deposited in PubChem by University of Kansas High Throughput Screening Laboratory.
